Results from PubChem BioAssay (NCATS).
Inconclusive results are not listed. Where a call stands in place of a potency, no number is given. Active and inactive are the calls of the source. The call rests on the fitted dose curve; in most records, active means well fitted cell-killing curve with a large enough effect; inconclusive means small, poorly fitted or top-dose-only effect; inactive means flat fitted curve, though single readings scatter.

test: qHTS of pediatric cancer cell lines to identify multiple opportunities for drug repurposing: Primary screen for Rh18 cells (AID 1347102); settings: Rh18 rhabdomyosarcoma viability, CellTiter-Glo luminescence, 48 h; series mostly up to 46 µM; further: nearly all actives have a fitted effect of over 65% in size
Description: Drug repurposing or repositioning has been offered as a strategy for drug development in oncology programs. This approach has special potential for childhood cancers and other rare or orphan diseases, where the expected return on new drug development has been a disincentive to pharmaceuticals.
In this project we exploit the poly-pharmacology of drugs to discover new indications via phenotypic screening of a panel of 19 well-characterized cell lines derived from solid tumors seen in children and adolescents. The goal is to identify approved drugs with previously unrecognized anticancer properties that has the potential to reveal new mechanisms and biological processes involved in carcinogenesis or drug resistance. We employed a titration-based paradigm (quantitative high-throughput screening or qHTS), where all compounds were tested at multiple concentrations for their effect on cell viability. Concentration-response curves (CRCs) were derived directly from the primary screen, and both potency and efficacy values were used to identify compounds with robust bioactivity profiles. We screened the NIH Chemical Genomics Center (NCGC) Pharmaceutical Collection (NPC) and Mechanism Interrogation Plate (MIPE) small molecule collections of approved and investigational compounds against these cell lines; and measured metabolically active cells after 48 hours of compound treatment as a proxy for cell viability.
Assay Submitter: Nathalia J. Martinez, National Center for Advancing Translational Sciences, National Institutes of Health, Rockville, MD, USA; email: natalia.martinez@nih.gov
[1] Shen, M et al. Quantitative high-throughput phenotypic screening of pediatric cancer cell lines identifies multiple opportunities for drug repurposing. Oncotarget 2017 Dec 19;9(4):4758-4772. PMID 29435139.
The cells were obtained from University of North Carolina (UNC), Pediatric Preclinical Testing Program (PPT), and Coriell Institute (CI).
qHTS cell viability assay:
Cells were assayed in growth media at a density of 500-1,000 cells/well. Five microliters of cells were dispensed into 1,536-well, white, solid-bottom, TC-treated plates (Greiner Bio One) using a multidrop dispenser and incubated at 37 degrees C, 5% CO2, under a humidified atmosphere for 5 hours. Twenty-three nanoliters of compounds and controls (neutral control DMSO or positive control bortezomib at final concentration of 2.3 µM) were subsequently transferred by Kalypsys pintool. For primary screens, the MIPE collection was tested at 11-point dilutions (final concentrations range from 0.78 nM to 46 µM) and the NPC collection at 8-point dilutions (final concentrations range from 0.59 nM to 46 µM). Compounds tested in follow-up screens were assayed at 11-point dilutions. Cells were incubated for 48 hours, followed by addition of 3 µL of CellTiter-Glo (Promega). After a 15 min incubation at room temperature, samples were analyzed for luminescence intensity using a ViewLux High-throughput CCD imager equipped with clear filters.
Potency means the concentration at half of the fitted maximal effect.

Structure (SMILES) | Potency
CC1=C(C(=O)O)N2C(=O)[C@@H](NC(=O)C(N)c3ccccc3)[C@H]2SC1 (stereo not given in full) | inactive
CCn1cc(C(=O)O)c(=O)c2cc(F)c(N3CCNCC3)cc21 | inactive
O=C(NCC1CN(c2ccc(N3CCOCC3=O)cc2)C(=O)O1)c1ccc(Cl)s1 (stereo not given) | inactive
CCCN[C@H]1CCc2nc(N)sc2C1 | inactive
CC(C)(C)NC(=O)[C@H]1CC[C@H]2[C@@H]3CC[C@H]4NC(=O)C=C[C@]4(C)[C@H]3CC[C@]12C | inactive
CCN[C@H]1C[C@H](C)S(=O)(=O)c2sc(S(N)(=O)=O)cc21 | inactive
CC(=O)Oc1ccccc1C(=O)Nc1ncc([N+](=O)[O-])s1 | 42.9 µM (active)
COc1cc2nc(N3CCCN(C)CC3)nc(NC3CCN(Cc4ccccc4)CC3)c2cc1OC | 9.35 µM (active)
Nc1nc(=S)c2[nH]cnc2[nH]1 | 13.3 µM (active)
CC(C)C1CCC(C(=O)N[C@H](Cc2ccccc2)C(=O)O)CC1 (stereo not given in full) | inactive
CCCCc1oc2ccc(NS(C)(=O)=O)cc2c1C(=O)c1ccc(OCCCN(CCCC)CCCC)cc1 | 18.7 µM (active)
COc1c(N2CCNC(C)C2)c(F)cc2c(=O)c(C(=O)O)cn(C3CC3)c12 (stereo not given) | inactive
Cn1c(=O)c2c(ncn2CC(O)CO)n(C)c1=O (stereo not given) | inactive
COC(=O)Nc1nc2ccc(C(=O)c3ccccc3)cc2[nH]1 | inactive
COc1cnc(NS(=O)(=O)c2ccc(N)cc2)nc1 | inactive
CCn1cc(C(=O)O)c(=O)c2cc(F)c(N3CCN(C)CC3)cc21 | inactive
CC1(C)[C@H](C(=O)O)N2C(=O)C[C@H]2S1(=O)=O | inactive
O=C(O)c1cn(C2CC2)c2cc(N3CCNCC3)c(F)cc2c1=O | inactive
O=NN(CCCl)C(=O)NC1CCCCC1 | inactive
CNS(=O)(=O)CCc1ccc2[nH]cc(C3CCN(C)CC3)c2c1 | inactive

Structure (SMILES) | Potency
COc1nc(N)nc2c1ncn2[C@@H]1O[C@H](CO)[C@@H](O)[C@@H]1O | inactive
Nc1[nH]c(=O)ncc1F | inactive
CC(=O)CC(c1ccccc1)c1c(O)c2ccccc2oc1=O (stereo not given) | inactive
NC(N)=NC(N)=NCCc1ccccc1 | inactive
NC(=O)c1ccc2[nH]ccc2c1 | inactive
CC[C@H](NC(C)C)[C@H](O)c1ccc(O)c2[nH]c(=O)ccc12 | inactive
CNNCc1ccc(C(=O)NC(C)C)cc1 | inactive
O=C(O)CSCC(=O)NC1CCSC1=O (stereo not given) | inactive
O=C(O)c1ccc(-n2nc(-c3ccccc3O)nc2-c2ccccc2O)cc1 | inactive
COc1cc(NS(=O)(=O)c2ccc(N)cc2)nc(OC)n1 | inactive
CC(C)OC(=O)OCOP(=O)(CO[C@H](C)Cn1cnc2c(N)ncnc21)OCOC(=O)OC(C)C | inactive
CCC(=O)O[C@]1(C(=O)SCF)[C@H](C)C[C@H]2[C@@H]3C[C@H](F)C4=CC(=O)C=C[C@]4(C)[C@@]3(F)[C@@H](O)C[C@@]21C | inactive
CNC(=O)c1cc(Oc2ccc(NC(=O)Nc3ccc(Cl)c(C(F)(F)F)c3)cc2)ccn1 | 18.7 µM (active)
N[C@@H](C(=O)N[C@@H]1C(=O)N2C(C(=O)O)=C(Cl)CS[C@H]12)c1ccccc1 | inactive
CC(=O)[C@H]1CC[C@H]2[C@@H]3CC=C4C[C@@H](O)CC[C@]4(C)[C@H]3CC[C@]12C | inactive
C[C@@H](NCCCc1cccc(C(F)(F)F)c1)c1cccc2ccccc12 | inactive
O=C(N[C@H](CO)[C@H](O)c1ccc([N+](=O)[O-])cc1)C(Cl)Cl | inactive
CS(=O)(=O)c1ccc([C@@H](O)[C@@H](CO)NC(=O)C(Cl)Cl)cc1 | inactive
CC(C)OC(=O)C(C(=O)OC(C)C)=C1SC=CS1 | inactive
CC(C(=O)O)c1ccc2c(c1)CC(=O)c1ccccc1S2 (stereo not given) | inactive
